Tests used:
Test in all cases: SPOT peptide array binding signal intensity (averaged, normalized) (arbitrary units (background-subtracted, floor 0; scale differs between SH3 domains)); higher = stronger binding of the SH3 domain to the peptide
[1] = molecular target: AgAbp1
How it was run: (§1)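 Binding signal refers to normalized, background-subtracted spot intensity averaged over replicates, expressed in arbitrary units that differ between domains. GST-fused SH3 domains from four yeast species were incubated at 10 μg/ml overnight at 4°C on cellulose membranes of synthetic 15-mer peptides with cysteines replaced by serines. Bound protein was detected with anti-GST antibody, an HRP anti-mouse secondary and luminol, and quantified with Genespotter.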

[2] = molecular target: AgBbc1
How it was run: as §1

[3] = molecular target: AgBem1-D1
How it was run: as §1

[4] = molecular target: AgBzz1-D1
How it was run: as §1

[5] = molecular target: AgBzz1-D2
How it was run: as §1

[6] = molecular target: AgCyk3
How it was run: as §1

[7] = molecular target: AgFus1
How it was run: as §1

[8] = molecular target: AgHof1
How it was run: as §1

[9] = molecular target: AgHse1
How it was run: as §1

[10] = molecular target: AgLsb1
How it was run: as §1

[11] = molecular target: AgLsb4
How it was run: as §1

[12] = molecular target: AgMyo5
How it was run: as §1

[13] = molecular target: AgNbp2
How it was run: as §1

[14] = molecular target: AgRvs167
How it was run: as §1

[15] = molecular target: AgSho1
How it was run: as §1

[16] = molecular target: AgSla1-D1-D2
How it was run: as §1

[17] = molecular target: AgSla1-D3
How it was run: as §1

[18] = molecular target: CaAbp1-D1
How it was run: as §1

[19] = molecular target: CaAbp1-D2
How it was run: as §1

[20] = molecular target: CaBbc1
How it was run: as §1

[21] = molecular target: CaBem1-D1
How it was run: as §1

[22] = molecular target: CaBzz1-D1
How it was run: as §1

[23] = molecular target: CaBzz1-D2
How it was run: as §1

[24] = molecular target: CaCyk3
How it was run: as §1

[25] = molecular target: CaFus1
How it was run: as §1

[26] = molecular target: CaHof1
How it was run: as §1

[27] = molecular target: CaHse1
How it was run: as §1

[28] = molecular target: CaLsb1
How it was run: as §1

[29] = molecular target: CaLsb4
How it was run: as §1

[30] = molecular target: CaMyo5
How it was run: as §1

[31] = molecular target: CaNbp2
How it was run: as §1

[32] = molecular target: CaRvs167
How it was run: as §1

[33] = molecular target: CaRvs167-3
How it was run: as §1

[34] = molecular target: CaSho1
How it was run: as §1

[35] = molecular target: CaSla1-D1-D2
How it was run: as §1

[36] = molecular target: CaSla1-D3
How it was run: as §1

[37] = molecular target: ScAbp1
How it was run: as §1

[38] = molecular target: ScBbc1
How it was run: as §1

[39] = molecular target: ScBem1-D1
How it was run: as §1

[40] = molecular target: ScBzz1-D1
How it was run: as §1

[41] = molecular target: ScBzz1-D2
How it was run: as §1

[42] = molecular target: ScCyk3
How it was run: as §1

[43] = molecular target: ScFus1
How it was run: as §1

[44] = molecular target: ScHof1
How it was run: as §1

[45] = molecular target: ScHse1
How it was run: as §1

[46] = molecular target: ScLsb1
How it was run: as §1

[47] = molecular target: ScLsb2
How it was run: as §1

[48] = molecular target: ScLsb3
How it was run: as §1

[49] = molecular target: ScLsb4
How it was run: as §1

[50] = molecular target: ScMyo3
How it was run: as §1

[51] = molecular target: ScMyo5
How it was run: as §1

[52] = molecular target: ScNbp2
How it was run: as §1

[53] = molecular target: ScPex13
How it was run: as §1

[54] = molecular target: ScRvs167
How it was run: as §1

[55] = molecular target: ScSho1
How it was run: as §1

[56] = molecular target: ScSla1-D1-D2
How it was run: as §1

[57] = molecular target: ScSla1-D3
How it was run: as §1

[58] = molecular target: SpAbp1-D1
How it was run: as §1

[59] = molecular target: SpBbc1
How it was run: as §1

[60] = molecular target: SpBzz1-D1
How it was run: as §1

[61] = molecular target: SpBzz1-D2
How it was run: as §1

[62] = molecular target: SpCyk3
How it was run: as §1

[63] = molecular target: SpHof1
How it was run: as §1

[64] = molecular target: SpHof1-2
How it was run: as §1

[65] = molecular target: SpHof1-3
How it was run: as §1

[66] = molecular target: SpHse1
How it was run: as §1

[67] = molecular target: SpLsb1
How it was run: as §1

[68] = molecular target: SpLsb4
How it was run: as §1

[69] = molecular target: SpMyo1
How it was run: as §1

[70] = molecular target: SpNbp2
How it was run: as §1

[71] = molecular target: SpPex13
How it was run: as §1

[72] = molecular target: SpRvs167
How it was run: as §1

[73] = molecular target: SpSla1-D1-D2
How it was run: as §1

[74] = molecular target: SpSla1-D3
How it was run: as §1

Measured: SPOT peptide array binding signal intensity

QTREPNEPPPPSPAM
2210: [50]
8: [22]
1.67: [32] | [72]
0.667: [14]
1: [44]
1240: [69]
≤ 0: [1] | [2] | [3] | [6] | [7] | [9] | [10] | [11] | [13] | [15] | [16] | [17] | [18] | [19] | [20] | [21] | [23] | [24] | [29] | [31] | [33] | [34] | [35] | [37] | [38] | [39] | [41] | [42] | [43] | [45] | [47] | [52] | [57] | [58] | [59] | [60] | [63] | [65] | [66] | [67] | [68] | [70] | [73] | [74]
7.75: [64]
0.25: [26] | [28]
2: [55] | [71]
108: [30]
1420: [12]
2.5: [8]
1580: [51]
7: [40]
1.5: [4] | [49] | [56]
1.33: [54]
0.5: [36] | [46] | [61] | [62]
13.5: [48]
1.75: [53]
6.5: [25]
4: [5]
0.75: [27]
